This is a sample that favours compounds with a hit; in the whole collection about 1.3% have one here.
PGC1a acetyl inh: inhibitors of PGC1a acetylation signal, primary screen, cell-based, U2OS, AlphaScreen, inhibitor mode; AlphaScreen anti-acetyl-lysine; with virally co-expressed GCN5 acetyltransferase; inhibition, % at 15.6 µM; actives 0.17% (n = 350,000); AID 651687, 2012;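 active = every replicate shows inhibition of at least 40%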;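 note: 0% = neutral control wells and 100% = positive control wells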
HIF act: HIF pathway transcriptional activators, primary screen, cell-based, U2OS HRE-luciferase, luminescence. U2OS HRE-luciferase reporter; normalized: DMSO 0%, desferrioxamine 100%. activation, % at 7.5 µM (by protocol). actives 0.32% (n = 300,000);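 active = mean activation of at least 10% of the iron chelator positive control signal, with at least half of replicates also reaching 10%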
Rce1 inh: yeast Rce1p protease inhibitors, primary screen, biochemical, fluorescence, cell-free homogeneous; actives 0.27% (n = 290,000); calls only; yeast membranes, quenched prenylated peptide cleavage fluorescence;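 active = fall in fluorescence gain of 50% or more versus controls, with final raw signal at or below 3038400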;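 note: plate controls were neutral control wells for no effect and wells lacking membranes for full effect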
Target sequence (Q03530 whole entry, looked up): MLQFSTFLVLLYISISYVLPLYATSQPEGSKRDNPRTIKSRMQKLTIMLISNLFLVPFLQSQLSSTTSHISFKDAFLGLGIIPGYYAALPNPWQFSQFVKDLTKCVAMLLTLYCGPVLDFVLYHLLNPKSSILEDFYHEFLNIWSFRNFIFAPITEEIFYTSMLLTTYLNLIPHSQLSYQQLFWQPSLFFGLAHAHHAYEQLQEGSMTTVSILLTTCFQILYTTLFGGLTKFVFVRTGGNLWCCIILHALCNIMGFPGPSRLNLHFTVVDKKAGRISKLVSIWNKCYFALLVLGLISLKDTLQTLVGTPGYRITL
AI-2 QS modul: Vibrio harveyi AI-2 quorum sensing modulators, primary screen, JMH597 strain, luminescence/OD600 ratio | actives 0.4% (n = 300,000) | AID 2094, 2009 | activity change, % at 7.5 µM | Vibrio harveyi JMH597 AI-2 luminescence/OD600 ratio, 9 h; hits give low values; strain lacks LuxN and CqsS sensors; 0 = neutral-control median; in the data active = activity change below about -75%, passing the limit was not always enough;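 note: luminescence divided by OD600 gain over 9 h not by final OD600 alone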
C2C12 statin: suppressors of statin myotoxicity in C2C12 myotubes, primary screen, cell-based, single point, plate reader. C2C12 myotubes + simvastatin, ATP luminescence, 48 h; scaled: DMSO 0, geranylgeraniol control 100. actives 0.78% (n = 330,000). rescue of ATP level, % at 7.49 µM;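 active = mean ATP rescue above about 67%, or every replicate alone reaching that limit, limit read from the data, passing the limit was not always enough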;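 note: myotubes were challenged with 10 µM simvastatin during compound exposure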
Starred values were filed as active, the others as inactive; i = inactive; ? = inconclusive; . = no result shown; + = active, no number.

SMILES	PGC1a acetyl inh	HIF act	Rce1 inh	AI-2 QS modul	C2C12 statin
O=C(NC1CCCC1)N1CC2(C1)[C@H](c1ccccc1)[C@@H](CO)N2CC1CCOCC1	4	.	.	.	.
C[C@@H]1CN([C@@H](C)CO)C(=O)c2cc(NS(=O)(=O)c3cn(C)cn3)ccc2O[C@@H](C)CCCCO[C@H]1CN(C)Cc1ccc(C(=O)O)cc1	1	.	.	.	.
Cc1cc(N2CCN(c3nnnn3-c3ccccc3)CC2)n2ncnc2n1	10	-1	i	14	111*
N#CCCCSc1nnc(CSc2nc3ccccc3s2)n1-c1ccccc1	-3	0	i	22	103*
C[C@H](CO)N1C[C@H](C)[C@H](CN(C)Cc2ccncc2)Oc2ccc(NS(=O)(=O)c3ccc(Cl)cc3)cc2CC1=O	0	.	.	.	3
COc1ccc(C(=O)N2CCC(C(=O)Nc3ccc4c(c3)OCCO4)CC2)cc1	7	0	i	10	86*
CC=Cc1ccc2n(c1=O)C[C@H]1[C@H](CO)[C@@H](C(=O)Nc3ccc(-c4ccccc4)cc3)N(C(=O)CC)[C@@H]21 (mixture of isomers)	-7	.	.	.	18
CCC(C)(C)c1nnc(NC(=O)C2CCN(C(=O)c3ccco3)CC2)s1	1	27*	i	0	24
COc1ccc(C(=O)N/N=C/c2ccccc2OC(=O)c2ccccc2)cc1	2	6	i	8	7
O=C(C[C@H]1C=C[C@H](NC(=O)Nc2ccc(F)cc2)[C@H](CO)O1)NCc1ccccn1	-4	.	.	.	4
COCCNC(=O)c1sc2nc(-c3ccccc3)cn2c1C	-3	71*	i	10	16
CCN(CC)CC(=O)NCC1(c2ccccc2)CCCC1	.	-1	i	14	.
O=C(Cc1cn2ccsc2n1)Nc1ccccc1Oc1ccccc1	42	0	i	14	101*
CC1(c2ccccc2)CC(C)(C)N2C(=O)C3(C(C#N)=C(N)Oc4cc(O)ccc43)c3cccc1c32 (configuration not stated)	-1	0	i	42	87*
O=C(Nc1ccc2c(c1)[C@H]1C[C@@H](CC(=O)N3CCc4ccccc4C3)O[C@H](CO)[C@H]1O2)C1CCC1	4	.	.	.	-6
COC(=O)c1cc(OC)c(OC)cc1NC(=O)Nc1ccc(OC)cc1	2	-1	i	14	.
Cc1ccc(-n2cccc2C(=S)N=P(N(C)C)(N(C)C)N(C)C)cc1	85*	0	i	-1	-260
Cc1ccccc1S(=O)(=O)N1CCCCN2[C@H](CO)[C@H](c3ccc(-c4ccccc4)cc3)[C@H]2C1	-26	.	.	.	.
Cc1ccc(S(=O)(=O)Nc2ccc3c(c2)CC(=O)N([C@@H](C)CO)C[C@@H](C)[C@H](CN(C)S(=O)(=O)c2ccc(C)cc2)O3)cc1	-9	.	.	.	95*
O=C(N/N=C/c1ccc(OC(=O)c2ccc(Br)cc2)cc1)c1ccncc1	.	0	i	4	4
CC(C)(C)OC(=O)N1Cc2ccccc2C[C@H]1C(=O)N1CCC[C@H]1C(=O)O	2	-1	i	5	1
CN1C(=O)c2cc(NC(=O)c3ccc(F)c(F)c3)ccc2OC[C@H]2O[C@@H](CC(=O)Nc3ccc4c(c3)COC4)CC[C@@H]21	3	.	.	.	102*
CC(C)NC(=O)Nc1cccc2c1O[C@@H](CN(C)S(=O)(=O)c1cccs1)[C@@H](C)CN([C@H](C)CO)C2=O	-2	.	.	.	.
Nc1ccc2c(c1)C(=O)C(=O)c1ccccc1-2	107*	-4	i	?	.
C[C@@H]1CN([C@@H](C)CO)C(=O)c2cc(C#Cc3cccc(F)c3)cnc2O[C@@H]1CN(C)C(=O)C1CCC1	-1	.	.	.	16
SMILES	PGC1a acetyl inh	HIF act	Rce1 inh	AI-2 QS modul	C2C12 statin
N#Cc1c2n(c3c(=O)n(Cc4ccc(Cl)cc4)cnc13)CCCCC2	2	0	i	32	95*
C=CCCCCCCCCc1nc(=S)[nH][nH]1	-4	0	i	-7	148*
COc1ccc(CCNC(=O)C2CCCN(S(C)(=O)=O)C2)cc1OC (configuration not stated)	7	0	i	-292*	-4
NC(=O)C1CCCN(Cc2c(C(=O)N3CCc4ccccc4C3)nc3ccc(Cl)cn23)C1 (configuration not stated)	.	11*	i	5	4
CO[C@@H]1CN(C)C(=O)c2ccc(NC(=O)Nc3ccc(F)cc3)cc2OC[C@@H](C)N(C(=O)c2cnccn2)C[C@H]1C	-2	.	.	.	4
Cc1csc(NC(=O)c2c(-c3c(Cl)cccc3Cl)noc2C)n1	10	-1	i	16	-27
Cc1cc(C)nc(SCC(=O)NC2=NN=C(c3ccc(Br)cc3)CS2)n1	7	0	i	32	145*
CCCn1c(O)c(N=NC(=O)CNC(=O)/C=C/c2ccc(OC)cc2)c2ccccc21	8	0	i	24	9
CC(=O)C(C)Oc1ccc2c3c(c(=O)oc2c1)CCCC3 (configuration not stated)	-1	2	+	23	-9
CC(NC(=O)C12CC3CC(CC(O)(C3)C1)C2)c1ccc(Cl)cc1Cl (configuration not stated)	.	16*	i	19	11
Cn1cnc(S(=O)(=O)N2[C@@H]3CNC[C@H]2C3c2ccc(-c3ccccc3)cc2)c1 (some centres not stated)	-3	.	.	.	.
Cc1cccc(C)c1Nc1c(-c2ccccn2)nc2ccccn12	2	28*	i	25	-23
COc1ccc(CN2CC3(C2)CN(Cc2ccc4c(c2)OCO4)[C@H](CO)c2[nH]c4cc(OC)ccc4c23)cc1	14	.	.	.	.
O=[N+]([O-])c1cccnc1NCCNc1ncc(C(F)(F)F)cc1Cl	-1	2	i	26	136*
CC(C)[C@H](NC(=O)NCCc1ccccc1)C(=O)O	0	0	i	19	92*
COc1ccc(S(=O)(=O)N(C)C[C@@H]2Oc3ccc(NS(=O)(=O)c4ccc(F)cc4)cc3CC(=O)N([C@@H](C)CO)C[C@H]2C)cc1	4	.	.	.	37
Cc1cc2nc(/C=C/c3cccnc3)[nH]c2cc1C	67*	2	?	2	-28
CCCCOC(=O)c1ccc(NC(=O)C(=O)NCc2cccnc2)cc1	-2	25*	i	5	1
COc1ccc(NC(=O)Nc2ccc3c(c2)CC(=O)N([C@@H](C)CO)C[C@@H](C)[C@H](CN(C)C(=O)Nc2cccc4ccccc24)O3)cc1	-8	.	.	.	78*
Cc1ccc(CCC(=O)Nc2ccc(Br)cc2)o1	2	2	i	-88*	-34

Assay outcomes from PubChem BioAssay.
